Results: PubChem BioAssay (EPA / NIEHS)
Calls of active or inactive are those of the source. Rule for the calls: active = hit-call score of the fitted dose curve at least 0.9, where 1 is the maximum; inactive = score below 0.9.

read-out: HGF (gene 3082); assay: LTEA_HepaRG_HGF: Life Technologies and Expression Analysis (LTEA) Assay for Hepatocyte Growth Facto (HGF) using HepaRG (AID 2283505); details: mRNA level, 48 h; actives raise or lower the signal
Summary of the method: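 Using HepaRG monolayers kept in 0.5% DMSO, chemicals were tested in duplicate over eight half-log concentrations from 100 uM for 48 h. Endpoint: HGF mRNA change relative to DMSO, normalized to ACTB/GAPDH/POLR2A.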

Compound	outcome	AC50
CCOC(=O)CCC(=O)OCC	inactive	
CCc1c(C(=O)NN2CCCCC2)nn(-c2ccc(Cl)cc2Cl)c1-c1ccc(Br)cc1		90.4 µM (active)
Nc1nc(N)c2nc(CNc3ccc(C(=O)N[C@@H](CCC(=O)O)C(=O)O)cc3)cnc2n1	inactive	
CCCCN(CCCC)CCCC	inactive	
CCOC(=O)C(C)(C)Oc1ccc(Cl)cc1	inactive	
CCCc1cc(=O)[nH]c(=S)[nH]1	inactive	
Cc1cc(=O)[nH]c(=S)[nH]1	inactive	
CCNc1cccc(C)c1	inactive	
C[C@]12C=CC(=O)C=C1CC[C@@H]1[C@@H]2C(=O)C[C@@]2(C)[C@H]1CC[C@]2(O)C(=O)CO	inactive	
O=c1c(O)c(-c2ccc(O)c(O)c2)oc2cc(O)cc(O)c12	inactive	
CCCCCCCCCCCC(=O)OC	inactive	
Cc1ccc(C(C)C)c(O)c1	inactive	
CCCCCCOCCO	inactive	
O=C(OCCCCCOC(=O)c1ccccc1)c1ccccc1		2.12 µM (active)
COC(=O)c1ccc(O)cc1	inactive	
NC(=O)Cn1c(=O)cc(CCN2CCN(c3nccc4sccc34)CC2)c2ccc(F)cc21	inactive	

read-out: Insulin Like Growth Factor 1 (IGF1), IGF1 (gene 3479); assay: LTEA_HepaRG_IGF1: Life Technologies and Expression Analysis (LTEA) Assay for Insulin Like Growth Factor 1 (IGF1) using HepaRG (AID 2283506); details: mRNA level, 48 h; actives raise or lower the signal
Summary of the method: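 Differentiated human HepaRG cells were dosed for 48 h in serum-free induction medium with 0.5% DMSO, eight half-log concentrations up to 100 uM, in duplicate. IGF1 mRNA was quantified by qRT-PCR normalized to ACTB, GAPDH, POLR2A; bidirectional fitting versus DMSO.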

Compound	outcome	AC50
CCOC(=O)CCC(=O)OCC	inactive	
CCc1c(C(=O)NN2CCCCC2)nn(-c2ccc(Cl)cc2Cl)c1-c1ccc(Br)cc1		50 µM (active)
Nc1nc(N)c2nc(CNc3ccc(C(=O)N[C@@H](CCC(=O)O)C(=O)O)cc3)cnc2n1	inactive	
CCCCCCCCCCO	inactive	
CCCCN(CCCC)CCCC	inactive	
Oc1ccc2ccccc2c1N=Nc1ccccc1		50 µM (active)
CCOC(=O)C(C)(C)Oc1ccc(Cl)cc1	inactive	
CCCc1cc(=O)[nH]c(=S)[nH]1	inactive	
CC1(C)CC(N=C=O)CC(C)(CN=C=O)C1 (stereo not drawn)	inactive	
CCOc1ccc2c(c1)C(C)=CC(C)(C)N2		12.7 µM (active)
Cc1cccc([N+](=O)[O-])c1C	inactive	
O=c1[nH]cc(F)c(=O)[nH]1	inactive	
Cc1cc(=O)[nH]c(=S)[nH]1	inactive	
Nc1ccc(S(=O)(=O)c2ccc(N)cc2)cc1	inactive	
C=CCOC(=O)c1ccccc1C(=O)OCC=C	inactive	
C=CCc1ccc(O)c(OC)c1	inactive	
CCCCCCC(=O)OCC	inactive	
CCNc1cccc(C)c1	inactive	
C[C@]12C=CC(=O)C=C1CC[C@@H]1[C@@H]2C(=O)C[C@@]2(C)[C@H]1CC[C@]2(O)C(=O)CO	inactive	
COc1ccc2c(c1)c(CC(=O)O)c(C)n2C(=O)c1ccc(Cl)cc1	inactive	
COc1ccc(S(=O)(=O)N2C(=O)[C@@](c3ccccc3OC)(N3C[C@H](O)C[C@H]3C(=O)N(C)C)c3cc(Cl)ccc32)c(OC)c1		81.9 µM (active)
CCCCCCCCCCCC(=O)OC	inactive	
Cc1ccc(C(C)C)c(O)c1	inactive	
CCCCCCOCCO	inactive	
O=C(OCCCCCOC(=O)c1ccccc1)c1ccccc1		1.97 µM (active)
CNCc1cc(F)ccc1Oc1ccc(Cl)c(Cl)c1		89.4 µM (active)
COC(=O)c1ccc(O)cc1	inactive	
NC(=O)Cn1c(=O)cc(CCN2CCN(c3nccc4sccc34)CC2)c2ccc(F)cc21	inactive	

read-out: Intercellular Adhesion Molecule 1 (ICAM1), ICAM1 (gene 3383); assay: LTEA_HepaRG_ICAM1: Life Technologies and Expression Analysis (LTEA) Assay for Intercellular Adhesion Molecule 1 (ICAM1) using HepaRG (AID 2283507); details: mRNA level, 48 h; actives raise or lower the signal
Summary of the method: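 Using the human liver line HepaRG, compounds are tested in duplicate over 48 h at concentrations up to 100 uM. Expression is determined by TaqMan qRT-PCR, normalized to endogenous controls, and analysed relative to 0.5% DMSO vehicle.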

Compound	outcome	AC50
CCOC(=O)CCC(=O)OCC	inactive	
CCc1c(C(=O)NN2CCCCC2)nn(-c2ccc(Cl)cc2Cl)c1-c1ccc(Br)cc1		26.6 µM (active)
Nc1nc(N)c2nc(CNc3ccc(C(=O)N[C@@H](CCC(=O)O)C(=O)O)cc3)cnc2n1	inactive	
CCCCCCCCCCO	inactive	
CCCCN(CCCC)CCCC	inactive	
Oc1ccc2ccccc2c1N=Nc1ccccc1	inactive	
CCOC(=O)C(C)(C)Oc1ccc(Cl)cc1	inactive	
CCCc1cc(=O)[nH]c(=S)[nH]1	inactive	
CC1(C)CC(N=C=O)CC(C)(CN=C=O)C1 (stereo not drawn)	inactive	
CCOc1ccc2c(c1)C(C)=CC(C)(C)N2	inactive	
Cc1cccc([N+](=O)[O-])c1C	inactive	
O=c1[nH]cc(F)c(=O)[nH]1	inactive	
Cc1cc(=O)[nH]c(=S)[nH]1	inactive	
Nc1ccc(S(=O)(=O)c2ccc(N)cc2)cc1	inactive	
C=CCOC(=O)c1ccccc1C(=O)OCC=C	inactive	
C=CCc1ccc(O)c(OC)c1	inactive	
CCCCCCC(=O)OCC	inactive	
CCNc1cccc(C)c1	inactive	
C[C@]12C=CC(=O)C=C1CC[C@@H]1[C@@H]2C(=O)C[C@@]2(C)[C@H]1CC[C@]2(O)C(=O)CO	inactive	
O=c1c(O)c(-c2ccc(O)c(O)c2)oc2cc(O)cc(O)c12	inactive	
COc1ccc2c(c1)c(CC(=O)O)c(C)n2C(=O)c1ccc(Cl)cc1	inactive	
COc1ccc(S(=O)(=O)N2C(=O)[C@@](c3ccccc3OC)(N3C[C@H](O)C[C@H]3C(=O)N(C)C)c3cc(Cl)ccc32)c(OC)c1		21.6 µM (active)
CCCCCCCCCCCC(=O)OC	inactive	
Cc1ccc(C(C)C)c(O)c1	inactive	
CCCCCCOCCO	inactive	
O=C(OCCCCCOC(=O)c1ccccc1)c1ccccc1		3.24 µM (active)
CNCc1cc(F)ccc1Oc1ccc(Cl)c(Cl)c1		79.2 µM (active)
COC(=O)c1ccc(O)cc1	inactive	
NC(=O)Cn1c(=O)cc(CCN2CCN(c3nccc4sccc34)CC2)c2ccc(F)cc21		50 µM (active)
